Test results: PubChem BioAssay AID2665 (Vanderbilt High Throughput Screening Facility, 2010)
Activity calls are given as the source filed them. The rule behind the calls is not given here.

Columns and labels:
[1] = biological target: Muscarinic acetylcholine receptor M1 (Rattus norvegicus) (UniProt P08482); assay: potentiation of ACh response at hM5 and rM1 – CHO cells, calcium, ACh EC10, single 30 µM, SAR follow-up (AID 2665); details: rat M1 potentiation, CHO calcium; at 30 µM; stronger effect = higher value;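 note: 100% = response to a maximal acetylcholine concentration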
[2] = biological target: Muscarinic acetylcholine receptor M5 (Homo sapiens) (UniProt P08912); assay: as above; details: CHO hM5 calcium flux, ACh EC10 potentiation; at 30 µM; stronger effect = higher value
Sequence of Muscarinic acetylcholine receptor M5 (Homo sapiens) (P08912 whole entry, looked up): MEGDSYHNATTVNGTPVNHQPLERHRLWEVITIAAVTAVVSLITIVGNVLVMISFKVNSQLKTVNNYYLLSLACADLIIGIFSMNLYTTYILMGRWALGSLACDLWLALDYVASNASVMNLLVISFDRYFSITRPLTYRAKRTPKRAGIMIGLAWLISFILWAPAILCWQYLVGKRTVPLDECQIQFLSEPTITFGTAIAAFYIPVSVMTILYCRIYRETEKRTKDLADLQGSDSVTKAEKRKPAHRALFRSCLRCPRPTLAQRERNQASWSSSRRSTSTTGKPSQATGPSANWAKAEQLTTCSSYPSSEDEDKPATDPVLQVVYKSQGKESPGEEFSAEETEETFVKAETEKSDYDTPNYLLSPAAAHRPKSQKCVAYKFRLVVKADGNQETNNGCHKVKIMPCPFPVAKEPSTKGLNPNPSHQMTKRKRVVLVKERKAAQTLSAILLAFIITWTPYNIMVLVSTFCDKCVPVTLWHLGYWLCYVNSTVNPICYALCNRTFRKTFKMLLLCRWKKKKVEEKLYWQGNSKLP

SMILES | % ACh max response [1] [%] | % ACh max response [2]
O=C1C(=O)N(Cc2ccc(F)cc2F)c2c(Cl)ccc(Cl)c21 | 17.2 | 19.1% (inactive)
COc1cccc(CN2C(=O)C(=O)c3cccc(F)c32)c1 | 51.1 | 52% (active)
O=C1C(=O)N(Cc2c(F)cccc2F)c2ccc(Cl)cc21 | 27.3 | 31.8% (inactive)
Cc1ccc2c(c1)C(=O)C(=O)N2Cc1ccc(OC(F)(F)F)cc1 | 13.8 | 18.9% (inactive)
O=C1C(=O)N(Cc2ccc(C(F)(F)F)cc2)c2ccc(Cl)cc21 | 44.1 | 67.4% (active)
O=C1C(=O)N(Cc2ccccc2Cl)c2ccccc21 | 43.4 | 42% (active)
Cc1ccc2c(c1)C(=O)C(=O)N2Cc1ccccc1C(F)(F)F | 17.8 | 30.6% (inactive)
O=C1C(=O)N(Cc2c(F)cccc2F)c2c(Cl)cccc21 | 38.8 | 23.6% (inactive)
COc1ccc(CN2C(=O)C(=O)c3cc(Cl)ccc32)cc1 | 20.3 | 32.6% (inactive)
O=C1C(=O)N(Cc2ccc(F)cc2F)c2ccc(OC(F)(F)F)cc21 | 25.9 | 61.9% (active)
O=C1C(=O)N(Cc2ccc(Br)cc2F)c2ccc(Cl)cc21 | 29.9 | 30.4% (inactive)
Cc1ccccc1CN1C(=O)C(=O)c2cc(OC(F)(F)F)ccc21 | 26.2 | 60% (active)
O=C1C(=O)N(Cc2ccccc2C(F)(F)F)c2ccc(Cl)cc21 | 29.6 | 48.4% (active)
Cc1ccc2c(c1)C(=O)C(=O)N2Cc1ccc(C(F)(F)F)cc1 | 22.9 | 35.5% (inactive)
O=C1C(=O)N(Cc2ccc(OC(F)(F)F)cc2)c2c(Cl)ccc(Cl)c21 | 16 | 23.2% (inactive)
O=C1C(=O)N(Cc2ccccc2C(F)(F)F)c2ccccc21 | 37.9 | 40.2% (active)
Cc1ccc2c(c1)C(=O)C(=O)N2Cc1ccccc1C | 20.2 | 29.9% (inactive)
Cc1cccc2c1N(Cc1ccccc1F)C(=O)C2=O | 24.9 | 24.6% (inactive)
O=C1C(=O)N(Cc2ccc(Br)cc2)c2ccc(OC(F)(F)F)cc21 | 13.2 | 47.6% (active)
COc1ccc(CN2C(=O)C(=O)c3cc(OC(F)(F)F)ccc32)cc1 | 12.7 | 60.7% (active)
O=C1C(=O)N(Cc2ccc(Br)cc2F)c2c(Cl)ccc(Cl)c21 | 9.93 | 12.4% (inactive)
O=C1C(=O)N(Cc2ccc(C(F)(F)F)cc2)c2c(F)cccc21 | 60.9 | 71.1% (active)
O=C1C(=O)N(Cc2ccccc2F)c2c(Cl)cccc21 | 50.4 | 49.5% (active)
O=C1C(=O)N(Cc2ccccc2C(F)(F)F)c2c(Cl)cccc21 | 31.1 | 14% (inactive)
COc1cccc(CN2C(=O)C(=O)c3cc(C)ccc32)c1 | 14.5 | 29.6% (inactive)

SMILES | % ACh max response [1] [%] | % ACh max response [2]
O=C1C(=O)N(Cc2ccccc2C(F)(F)F)c2ccc(OC(F)(F)F)cc21 | 22.6 | 56.5% (active)
O=C1C(=O)N(Cc2ccc(-c3ccc(Cl)c(Cl)c3)cc2)c2ccccc21 | 35.3 | 56.3% (active)
O=C1C(=O)N(Cc2ccc(Br)cc2)c2ccc(Cl)cc21 | 26.1 | 32% (inactive)
O=C1C(=O)N(Cc2ccc(Br)cc2F)c2c(F)cccc21 | 39.2 | 46.3% (active)
O=C1C(=O)N(Cc2ccccc2Cl)c2ccc(OC(F)(F)F)cc21 | 12.3 | 51.9% (active)
COc1cccc(CN2C(=O)C(=O)c3cc(Cl)ccc32)c1 | 16.9 | 27.9% (inactive)
Cc1ccccc1CN1C(=O)C(=O)c2cccc(F)c21 | 30.2 | 27.5% (inactive)
O=C1C(=O)N(Cc2ccc(F)cc2F)c2c(Cl)cccc21 | 64.6 | 61.6% (active)
O=C1C(=O)N(Cc2c(F)cccc2F)c2c(F)cccc21 | 33.1 | 25.1% (inactive)
COc1ccc(CN2C(=O)C(=O)c3cc(C)ccc32)cc1 | 14.1 | 21.2% (inactive)
O=C1C(=O)N(Cc2ccc(Br)cc2F)c2ccc(OC(F)(F)F)cc21 | 11.6 | 36.4% (inactive)
COc1ccc(CN2C(=O)C(=O)c3ccccc32)cc1 | 43.6 | 29.2% (active)
O=C1C(=O)N(Cc2ccc(-c3cc(F)ccc3F)cc2)c2ccc(OC(F)(F)F)cc21 | – | 80.9% (active)
Cn1cc(-c2ccc(CN3C(=O)C(=O)c4cc(OC(F)(F)F)ccc43)cc2)cn1 | – | 86.8% (active)
COc1ccc(-c2ccc(CN3C(=O)C(=O)c4ccccc43)cc2)cc1 | 20.1 | 30.8% (inactive)
O=C1C(=O)N(Cc2ccc(-c3ccccc3)cc2)c2ccc(OC(F)(F)F)cc21 | – | 82.7% (active)
O=C1C(=O)N(Cc2ccc(OC(F)(F)F)cc2)c2ccc(Cl)cc21 | 31.3 | 47.1% (active)
COc1ccccc1-c1ccc(CN2C(=O)C(=O)c3cc(OC(F)(F)F)ccc32)cc1 | – | 72.6% (active)
COc1cccc(CN2C(=O)C(=O)c3c(Cl)ccc(Cl)c32)c1 | 13.3 | 35.1% (inactive)
O=C1C(=O)N(Cc2ccccc2F)c2ccccc21 | 38.9 | 24.5% (active)
O=C1C(=O)N(Cc2ccc(-c3ccsc3)cc2)c2ccc(OC(F)(F)F)cc21 | – | 92.3% (active)
O=C1C(=O)N(Cc2ccc(F)cc2F)c2ccc(F)cc21 | 47.3 | 60.3% (active)
O=C1C(=O)N(Cc2ccccc2Cl)c2c(Cl)ccc(Cl)c21 | 13.1 | 18.9% (inactive)
Cc1ccc2c(c1)C(=O)C(=O)N2Cc1ccc(Br)cc1F | 22.3 | 27.8% (inactive)
O=C1C(=O)N(Cc2ccc(C(F)(F)F)cc2)c2c(Cl)cccc21 | 67 | 70.8% (active)

SMILES | % ACh max response [1] [%] | % ACh max response [2]
O=C1C(=O)N(Cc2ccccc2C(F)(F)F)c2c(F)cccc21 | 41.3 | 30.9% (active)
O=C1C(=O)N(Cc2ccc(-c3ccc(Cl)c(Cl)c3)cc2)c2ccc(OC(F)(F)F)cc21 | – | 73.5% (active)
O=C1C(=O)N(Cc2c(F)cccc2F)c2ccccc21 | 36.6 | 17.4% (inactive)
COc1ccc(-c2ccc(CN3C(=O)C(=O)c4cc(OC(F)(F)F)ccc43)cc2)cc1 | – | 46% (active)
Cc1ccc2c(c1)C(=O)C(=O)N2Cc1ccc(Br)cc1 | 19 | 24.1% (inactive)
O=C1C(=O)N(CCc2ccc(Br)cc2)c2ccc(OC(F)(F)F)cc21 | – | 81.1% (active)
O=C1C(=O)N(Cc2ccc(OC(F)(F)F)cc2)c2ccc(OC(F)(F)F)cc21 | 13.8 | 58.9% (active)
CCCOc1ccc(-c2ccc(CN3C(=O)C(=O)c4cc(OC(F)(F)F)ccc43)cc2)cc1 | – | 31.8% (inactive)
COc1ccc(CN2C(=O)C(=O)c3cccc(Cl)c32)cc1 | 49.4 | 30.3% (active)
Cc1ccccc1CN1C(=O)C(=O)c2ccccc21 | 43.2 | 36.3% (active)
Cc1ccc2c(c1)C(=O)C(=O)N2Cc1ccccc1Cl | 16.8 | 24.3% (inactive)
O=C1C(=O)N(Cc2ccc(F)cc2F)c2ccccc21 | 44.8 | 40.4% (active)
O=C1C(=O)N(Cc2ccccc2F)c2ccc(F)cc21 | 40.1 | 46.2% (active)
O=C1C(=O)N(Cc2ccccc2Cl)c2ccc(F)cc21 | 41.4 | 39.9% (active)
COc1ccc(CCN2C(=O)C(=O)c3cc(OC(F)(F)F)ccc32)cc1 | – | 88.3% (active)
Cc1ccccc1CN1C(=O)C(=O)c2c(Cl)ccc(Cl)c21 | 13.7 | 16.4% (inactive)
O=C1C(=O)N(Cc2ccc(-c3ccc(Cl)cc3)cc2)c2ccccc21 | 45.1 | 6.53% (active)
O=C1C(=O)N(Cc2ccc(C(F)(F)F)cc2)c2ccc(OC(F)(F)F)cc21 | 25.7 | 67.2% (active)
O=C1C(=O)N(Cc2ccc(-c3ccc(Cl)nc3)cc2)c2ccc(OC(F)(F)F)cc21 | – | 88.2% (active)
O=C1C(=O)N(Cc2ccc(-c3ccc(Cl)cc3)cc2)c2ccc(OC(F)(F)F)cc21 | – | 45.5% (active)
O=C1C(=O)N(Cc2ccc(-c3ccc(F)nc3)cc2)c2ccc(OC(F)(F)F)cc21 | – | 78.8% (active)
O=C1C(=O)N(Cc2ccc(F)cc2F)c2ccc(Cl)cc21 | 32.4 | 44.9% (active)
Cc1ccccc1CN1C(=O)C(=O)c2cccc(Cl)c21 | 32.8 | 32.6% (inactive)
O=C1C(=O)N(Cc2ccccc2C(F)(F)F)c2ccc(F)cc21 | 47.8 | 36.1% (active)
